Measurements published in PubChem BioAssay AID504832 (National Center for Advancing Translational Sciences (NCATS), 2011).
Screen size: about 310,000 compounds; about 18,000 (5.8%) were called active. Where a call stands in place of a potency, no number is given. Not shown: some 22% with an inconclusive outcome. The sample holds actives, similar compounds and a random draw of the others, so the mix is not that of the screen. The call rests on the fitted dose curve; in most records, active means well fitted inhibition curve with a large enough effect; inconclusive means small, poorly fitted or top-dose-only effect, or another doubt; inactive means no such curve, though single readings can be large or run the other way.

Test: Primary qHTS for delayed death inhibitors of the malarial parasite plastid, 48 hour incubation
Details: P. falciparum luciferase growth in erythrocytes; series mostly up to 28.7 µM
In short: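 Parasite viability was followed by luminescence of a genomically integrated firefly luciferase. Cultures held 0.1% parasitemia at 2% hematocrit (final), incubated under 5% CO2 at 37 C.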
Potency means the concentration at half of the fitted maximal effect.

Row | SMILES | Potency
1 | COc1ccc(Nc2ncnc3sc(C)cc23)cc1 | inactive
2 | CCCCN(C)CCC(=O)Nc1ccc(Cl)cc1 | inactive
3 | O=[N+]([O-])c1ccc2c(c1)Nc1nc3ccccc3nc1N2 | inactive
4 | CCCCCCC(=O)Nc1nc(C)c(-c2csc(Nc3cc(Cl)ccc3OC)n2)s1 | 4.65 µM (active)
5 | CCOC(=O)c1c(-c2cccc(N)c2)cn2ccccc12 | inactive
6 | OC(COc1cccc2ccccc12)CN1CCN(c2ccccn2)CC1 (configuration not stated) | inactive
7 | O=C1/C(=C/c2ccc(F)cc2)SC(=S)N1CCCC(=O)N1CCCCC1CCO (configuration not stated) | 11.7 µM (active)
8 | Cc1nn(-c2ccccc2)c2c1c(C)c(CCC(=O)NCC1CCCO1)c(=O)n2C (configuration not stated) | inactive
9 | Cc1nc(NCCN)c(C#N)c2c1COC(C)(C)C2 | inactive
10 | COc1cc2ccccc2cc1C(=O)Nc1ccc(NC(=O)c2cccs2)cc1 | 11.7 µM (active)
11 | COc1ccc(C2=NN(C(=O)c3ccccc3C(=O)O)C(c3ccccc3O)C2)cc1 (configuration not stated) | inactive
12 | O=C(CSc1nnnn1-c1ccc(O)cc1)N1N=C(c2ccc3ccccc3c2)CC1c1ccccc1 (configuration not stated) | 2.33 µM (active)
13 | Cc1ccc(-c2noc(-c3ccccc3C(=O)NCC3CCCO3)n2)cc1 (configuration not stated) | inactive
14 | CC(OC(=O)CN1C(=O)c2ccccc2C1=O)C(=O)c1ccccc1 (configuration not stated) | inactive
15 | CCOc1ccc(NC(=O)c2cc(C)nc3ccccc23)cc1 | inactive
16 | C/C(=N\NC(=O)Cc1ccccc1[N+](=O)[O-])c1cccnc1 | inactive
17 | COc1ccccc1CC(=O)NCCc1c[nH]c2ccccc12 | inactive
18 | COc1ccc(S(=O)(=O)NC(C)C(=O)NCc2ccncc2)cc1Cl (configuration not stated) | inactive
19 | Cc1csc(NC(=O)CSc2nc(=O)n(CCCN(C)C)c3c2CCC3)n1 | inactive
20 | Cc1ccc(C)c(OCCC(=O)OCC(=O)NC(=O)NCc2ccccc2)c1 | inactive
21 | O=S(=O)(c1cccc(-c2cn3ccccc3n2)c1)N1CCCC1 | inactive
22 | Cc1ccc(S(=O)(=O)N(C)c2ccc(OCC(=O)OCC(=O)N(CC#N)c3ccccc3)cc2)cc1 | inactive

Row | SMILES | Potency
23 | COc1ccc2oc(=O)cc(CN3CCOCC3)c2c1 | inactive
24 | CCC(Cc1ccccc1)NS(=O)(=O)c1ccc2c(c1)NC(=O)CS2 (configuration not stated) | inactive
25 | Cc1ccc(S(=O)(=O)N(C)C)cc1NC(=O)CN1c2cccc3cccc(c23)S1(=O)=O | 13.1 µM (active)
26 | O=C(CN(Cc1ccccc1)C(=O)CCC(=O)Nc1ccccn1)NCCc1ccccc1 | inactive
27 | CCCNC(=O)Nc1ccccc1C(=O)Nc1ccc(OC)cc1 | inactive
28 | Cc1cc(C)c(C)c(S(=O)(=O)Nc2ccc(O)cc2)c1C | 7.38 µM (active)
29 | O=C(CCc1ccccc1)Nc1ccnn1C1CCN(Cc2ccc(OCCO)cc2)CC1 | inactive
30 | COc1ccc(CNC(=O)c2ccc3oc(C(C)C)nc3c2)cc1 | inactive
31 | CCC(C)C(NC(=O)C1CCC(=O)N1C(=O)OCc1ccccc1)C(=O)NC(C(=O)N1CCCC1C(N)=O)C(C)CC (configuration not stated) | inactive
32 | CCc1noc(C)c1C(=O)Oc1ccc(N(C)S(=O)(=O)c2ccc(C)c(C)c2)cc1 | inactive
33 | Cc1cc(Nc2ccc(Br)cc2F)n2ncnc2n1 | inactive
34 | O=C(OCc1ccc([N+](=O)[O-])cc1)C1CC(=O)N(Cc2ccccc2Cl)C1 (configuration not stated) | inactive
35 | O=C(Cc1ncc(C(F)(F)F)cc1Cl)Nc1cccc(Br)c1 | inactive
36 | CCN(CC(=O)NCc1cccs1)C(=O)c1ccc(OC)c(S(=O)(=O)N2CCOCC2)c1 | inactive
37 | Cc1ccc(NC(=O)C(C)OC(=O)Cc2c[nH]c3ccccc23)cc1S(=O)(=O)N1CCOCC1 (configuration not stated) | 5.22 µM (active)
38 | CCCNC(=O)CSc1nc(Cc2ccccc2)nc2ccccc12 | inactive
39 | CCc1ccc(OC(C)C(=O)Nc2ccc(S(=O)(=O)Nc3cc(C)on3)cc2)cc1 (configuration not stated) | inactive
40 | O=[N+]([O-])c1ccc(C=Nc2ccc(Cl)cc2Cl)s1 | 10.4 µM (active)
41 | O=C(Nc1ccccc1N1CCOCC1)c1ccncc1 | inactive
42 | CCS(=O)(=O)N1CCN(C(=O)c2cccs2)CC1 | inactive
43 | O=C(CN(Cc1ccc(Br)cc1)S(=O)(=O)c1ccccc1)NCc1ccncc1 | inactive
44 | CC(=O)Nc1ccc(C(=O)N(C2=NC(C)CS2)c2ccc(Cl)cc2)cc1 (configuration not stated) | inactive

Row | SMILES | Potency
45 | O=C(NCc1ccco1)c1cc(-c2cccnc2)nc2ccc(Cl)cc12 | 10.4 µM (active)
46 | Cc1ccc(OCCC(=O)OCC(=O)N2c3ccccc3NC(=O)C2(C)C)cc1 | inactive
47 | COc1ccc(C(CC(=O)N2CCN(c3ccccc3)CC2)c2c(O)cc(OC)cc2OC)cc1 (configuration not stated) | 10.4 µM (active)
48 | O=C(CCSc1ccccc1)N1CCN(c2ccccc2F)CC1 | inactive
49 | Cc1nc2sccn2c(=O)c1S(=O)(=O)NCCc1ccccc1 | inactive
50 | CCn1c2ccccc2c2cc(NC(=O)COC(=O)c3cc(S(=O)(=O)N4CCCCC4)ccc3Cl)ccc21 | inactive
51 | Cc1[nH][nH]c(=O)c1C(c1ccc2c(c1)OCO2)c1c(C)[nH][nH]c1=O | inactive
52 | CC(C)c1ccc(Cc2nnc(NCCCO)[nH]c2=O)cc1 | inactive
53 | COc1ccc(CCNC(=O)c2ccc3c(c2)NC(=O)C(N2CCOCC2)S3)cc1OC (configuration not stated) | inactive
54 | COc1cccc(NC(=O)CSc2nnc(Cc3ccc(OC)c(OC)c3)o2)c1 | inactive
55 | O=C(Nc1ccccc1N1CCN(C(=O)c2ccccc2)CC1)c1ccco1 | inactive
56 | COc1ccc(-n2nc(C(=O)NCC(=O)N3CCC(C(N)=O)CC3)c3ccccc3c2=O)cc1OC | inactive
57 | COc1ccccc1CNC(=O)CN1CCC(n2cnc3cc(F)ccc32)CC1 | 10.4 µM (active)
58 | COc1ccc(/C=N/NC(=O)C2CC2)c(OC)c1OC | inactive
59 | COc1ccc(C2CC(c3cccs3)=NN2C(=O)CSc2nnc(N)s2)cc1OC (configuration not stated) | inactive
60 | Cc1cccc(C(=O)Nc2ccc(Oc3cnccn3)cc2)c1 | inactive
61 | COCCN(C(=O)CSCc1ccc(C)cc1)c1c(N)n(CC(C)C)c(=O)[nH]c1=O | inactive
62 | O=C(COc1ccccc1)Nc1cc2c3c(c1)CC(=O)N3CCC2 | inactive
63 | CSc1ncc(C(=O)Nc2ccc(C)cc2C)c(C)n1 | inactive
64 | CCn1c(SCC(=O)NC2CC2)nnc1-c1ccccn1 | inactive
65 | CCN(CC(=O)Nc1c(F)cccc1F)C(=O)c1ccc(-c2ccccc2)cc1 | inactive
66 | Cc1ccc(C(=O)CNc2ccc(F)cc2)cc1 | inactive

Row | SMILES | Potency
67 | COc1ccc(CNc2cc(C)cc(C)c2)cc1OC | inactive
68 | Cc1cc(NC(=O)CCC(=O)N(CC(=O)NC2CCCC2)c2ccc(F)cc2)no1 | inactive
69 | O=C(Cn1c(-c2ccc(Cl)cc2)noc1=O)N1CCN(c2ccccc2F)CC1 | 11.7 µM (active)
70 | Cc1ccc(NS(=O)(=O)c2ccc(-c3coc(C)n3)cc2)c(C)c1 | inactive
71 | O=C1N=C(N2CCOCC2)S/C1=C\C=C/c1ccccc1 | inactive
72 | O=C(NNS(=O)(=O)c1ccc([N+](=O)[O-])cc1)C1CCCCC1 | inactive
73 | CCN(C(=O)CSc1nnc(-c2ccncc2)o1)c1ccccc1 | inactive
74 | CCCC[C@H]1COCCS(=O)(=O)N1Cc1cccc(Cl)c1 | inactive
75 | Cc1cc2c(c(=O)n1Cc1ccccc1)C1O[C@](CCCCN3C(=O)c4ccccc4C3=O)(Cc3ccccc31)O2 | 0.675 µM (active)
76 | Cc1cc(C)c2nc(-c3ccco3)cc(C(=O)O)c2c1 | inactive
77 | NC(=O)c1ccccc1NC(=O)c1ccccc1F | inactive
78 | CCCN1CCn2c3c(c4cc(Br)ccc42)CCCC31 (configuration not stated) | 8.28 µM (active)
79 | COCCn1c(SCC(=O)Nc2ccc3c(c2)CCC3)nc2ccccc2c1=O | inactive
80 | COc1ccc2oc(=O)c(C(=O)N3CCN(c4ccccc4F)CC3)cc2c1 | inactive
81 | Nc1nonc1-n1nnc(C(=O)N/N=C/C2CCCCC2)c1-c1ccccc1 | inactive
82 | CC(=O)Nc1ccc(NC(=O)CC2CCCC2)cc1 | inactive
83 | NC(=O)C(Cc1ccccc1)NC(=O)C12CC3CC(CC(C3)C1)C2 (configuration not stated) | inactive
84 | Cn1c(=O)c2c(ncn2CCc2ccccc2)n(C)c1=O | inactive
85 | Cc1ccccc1OCC(=O)N(Cc1cccc(F)c1)C1CCS(=O)(=O)C1 (configuration not stated) | inactive
86 | CCCCn1nc(C(=O)Nc2cccc(C(=O)NC3CC3)c2)c2ccccc2c1=O | 11.7 µM (active)
87 | N#Cc1c(-c2ccccc2)c(-c2ccccc2)n[nH]c1=O | inactive
88 | Cc1cc(C)cc(NC(=O)C2CCCN2S(=O)(=O)c2cccc3cccnc23)c1 (configuration not stated) | inactive

Row | SMILES | Potency
89 | O=C(NCCS(=O)(=O)NCc1ccc(F)cc1)c1ccccc1 | inactive
90 | CN(CC(=O)NCCc1ccc(F)cc1)CC(=O)Nc1ccc(F)c(F)c1F | inactive
91 | CSCc1cc(N2CCOCC2)nc(SCc2ccc(Cl)cc2Cl)n1 | 13.1 µM (active)
92 | O=C(Cn1c(NCCO)nc2ccccc21)c1ccc(Cl)cc1Cl | 13.1 µM (active)
93 | COc1cccc(/C=C/C(=O)OCC(=O)N2CCN(c3ccccc3)CC2)c1 | inactive
94 | CC(C)(C)OC(=O)N1CCC(C(=O)NNC(=O)c2ccc(Cl)cc2Cl)CC1 | inactive
95 | Nc1c(C(=O)Nc2ccc3c(c2)OCCO3)nnn1Cc1ccccc1 | inactive
96 | C/C(=N\NC(=O)Cc1ccc(F)cc1)c1ccc(F)cc1 | inactive
97 | COc1ccc(-c2noc(CCCC(=O)NC3CCCC3)n2)cc1OC | inactive
98 | CCC(=O)NCCc1nc2ccccc2n1CC | inactive
99 | Cc1ccc(-c2ccnc3[nH]n(-c4ccccc4)c(=O)c23)cc1 | inactive
100 | COc1ccc(CN2CC(C(=O)NCCc3ccc(Cl)cc3)CC2=O)cc1 (configuration not stated) | inactive
101 | COc1ccccc1-n1nnnc1SCC(=O)NC(=O)Cc1ccccc1 | inactive
102 | CCN(CC)CCOc1ccc2c(c1)C(=NNC(=O)c1ccccn1)c1cc(OCCN(CC)CC)ccc1-2 | 0.37 µM (active)
103 | CCC(CC)C(=O)Nc1c2c(nn1-c1ccc(C)cc1)CS(=O)(=O)C2 | inactive
104 | Cc1nc2c(c(=O)n1Cc1ccco1)c1nc3ccccc3nc1n2Cc1ccccc1 | 9.28 µM (active)
105 | COCc1cc(C)n(CC(=O)NCC2CCCO2)c(=O)c1C#N (configuration not stated) | inactive
106 | S=C(Nc1cccc(Br)c1)N1CCn2cccc2C1c1cccnc1 (configuration not stated) | 11.7 µM (active)
107 | CCCCCCC(=O)Nc1nc(C)c(-c2csc(Nc3cccc(OC)c3)n2)s1 | 5.22 µM (active)
